High-throughput results deposited in PubChem by National Center for Advancing Translational Sciences (NCATS).
An excerpt weighted towards active compounds, which were near 0.5% of everything screened.
GoLoco inh red – blocks human Gai1 binding to RGS12 GoLoco peptide, red readout. P63096. Potency, µM (top dose mostly 61.6 µM), without a hit: at the top dose activity, negative = inhibition, most hits filed as inhibitors. Gai1:RGS12 GoLoco peptide FP, rhodamine, 10 min. actives 0.44% (n = 230,000); active means well fitted inhibition curve with a large enough effect, not every such curve was filed as active; inactive means no such curve, though single readings can be large or run the other way; further: potency means the concentration at half of the fitted maximal effect; on the % scale 0 is the no-effect control and ±100 the full control effect; nearly all actives have a fitted effect of over 30% in size
Target sequence (P63096 whole entry, looked up): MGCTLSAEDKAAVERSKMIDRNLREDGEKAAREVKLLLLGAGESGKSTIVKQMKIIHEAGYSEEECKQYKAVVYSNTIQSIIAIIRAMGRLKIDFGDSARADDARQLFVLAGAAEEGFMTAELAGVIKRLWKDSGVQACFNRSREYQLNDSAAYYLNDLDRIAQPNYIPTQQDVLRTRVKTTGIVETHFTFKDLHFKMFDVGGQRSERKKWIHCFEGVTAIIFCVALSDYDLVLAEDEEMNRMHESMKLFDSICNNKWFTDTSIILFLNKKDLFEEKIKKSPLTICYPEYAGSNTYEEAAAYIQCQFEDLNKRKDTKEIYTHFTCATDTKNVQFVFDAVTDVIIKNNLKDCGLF
ERK EGF inh – EGF-driven ERK pathway inhibition; Potency, µM (doses to about 11.5 µM), for the others: at the highest dose activity change, negative = inhibition, most hits filed as inhibitors; actives 0.41% (n = 130,000); AID 1454; HEK293-V1b, EGF-stimulated phospho-ERK AlphaScreen;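 further: potency means the concentration at half of the fitted maximal effect; plate controls were stimulated vehicle wells for no effect and unstimulated vehicle basal for full effect; nearly all actives have a fitted effect of over 55% in size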
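Cell line HEK293 (stable V1b), low serum overnight. Pretreatment: compound 30 min, 37C. EGF 25 nM, 5 min. Detection: SureFire AlphaScreen, 5 h RT. AC50 via standard Hill equation.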
CBFb RUNX1 block – CBF-beta/RUNX1 interaction disruption. AID 1477. AlphaScreen CBFb-His/RUNX1-biotin binding, biochemical. 230,000 tested, under 10 active. Potency, µM (titrated, usually from 59.8 µM), without a hit: top-dose activity, negative = inhibition, actives largely listed as inhibitors. Q01196+Q13951; further: % of control where 0% means no effect
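Room-temperature protein-protein interaction test with 30 nM each of His-tagged CBF-beta and biotinylated RUNX1, 15 min with compound, then 90 min with nickel plus streptavidin beads. Signal read in AlphaScreen mode.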
Numbers without * were called inactive; ? = inconclusive; · = no result shown; ! = not active in a repeat; [ ] = dose if it differs, or a comment. Unless noted, the call rests on the fitted dose curve; in most records, active means well fitted curve in the direction sought with a large enough effect; inconclusive means small, poorly fitted or top-dose-only effect, or another doubt; inactive means no such curve, though single readings can be large; an effect the other way counts as inactive or inconclusive.

SMILES | GoLoco inh red | ERK EGF inh | CBFb RUNX1 block
Cc1cccc(N=Nc2c(C)c(C#N)c(O)[nH]c2=O)c1 | 5.01µM* | -7.1% | -2.6%
COC(=O)[C@@H]1C[C@H]1[C@@H](NC(=O)c1ccccc1)c1ccccc1 | -1.1% | 8.4% | 5.1%[2.36 µM]
COc1ccc(C(OCC2CO2)c2ccc(OC)cc2)cc1 (stereo unspecified) | -6.2% | -2.9% | 1.7%
CN1CCC(=C2c3ccccc3Sc3ccccc32)CC1 | 17.8µM*! | 11.3% | ?
CCCCC(=Nc1ccc(N)cc1)C1=C(O)C(C(=O)OC)C(C)(C)CC1=O (stereo unspecified) | 25.1µM* | · | -17.8%
C=CC1=C(C)C2=NC1=CC1=NC(=CC3=NC(=CC4=NC(=C2)C(C)=C4CCC(=O)O)C(CCC(=O)O)=C3C)C(C=C)=C1C.[Zn] | 5.62µM* | 2.5% | ?
COC(=O)[C@H]1C[C@@H]1[C@H](NC(C)=O)c1ccccc1 | 1.26µM* | 9.6% | -0.3%
O=C1c2sc3nc4n(c(=O)c3c2CCC1Br)CCCCC4 (stereo unspecified) | 3.16µM* | · | -1.0%
C=CCOc1ccc(C2OC34CCCCC3C(C#N)(C#N)C2(C#N)C(=N)O4)cc1 (stereo unspecified) | -72.9% | · | -6.4%
Cc1cc(F)ccc1S(=O)(=O)Nc1ncnc2sc3c(c12)CCC3 | 1.6% | 0.9%[57.5 µM] | 1.5%
O=C(c1ccc(Cl)cc1)C1CCCN(Cc2cnn(-c3ccccc3)c2)C1 (stereo unspecified) | 5.0% | 28.2µM* | 0.2%
Cc1c(C(=O)OC(C)C(C)C[N+](C)(C)C)oc2ccccc12 (stereo unspecified) | 14.1µM* | · | -2.3%
Cc1nnc(NN)n(N)c1=O | 8.91µM* | 3.0%[57.5 µM] | 0.6%
O=C1c2ccccc2C(=O)c2c(NC(=O)c3ccc4c5c(ncnc35)-c3ccccc3C4=O)cccc21 | 2.3%[14.2 µM] | · | ·
COc1ccc(CCNc2ncnc3cc(OC)c(OC)cc23)cc1OC | 15.0% | 28.2µM* | -2.2%
CC(=O)OCCCCCCCCCCC[N+]1(C)CCCCC1 | 11.0% | 3.2% | 8.2%
FC(F)(F)c1ccccc1-c1cc(NCc2cccnc2)ncn1 | -6.1% | · | ·
NC(=O)NOC[C@@H]1NC(=O)NC1=O | 7.7%[14.2 µM] | · | ·
CCC(C(=O)O)C1CCC(C)C(C(C)C(O)C(C)C(=O)C(CC)C2OC3(C=CC(O)[C@@]4(CC[C@](C)(C5CC[C@@](O)(CC)C(C)O5)O4)O3)C(C)CC2C)O1 (stereo partly specified) | 28.2µM* | 2.1% | 25.2%
CC1(C)CO[C@@H](CC(=O)O)CN1 | 2.9% | · | 11.1%
N#Cc1cc(-c2ccccc2)nn1-c1ccccc1 | 12.6µM* | · | 14.3%
Cc1cccc(C[C@H](C(=O)O)N2C(=O)c3ccc(C(=O)O)cc3C2=O)c1 | · | · | 15.0%
CCCC(=O)Nc1nc2c(ncn2[C@@H]2O[C@H]3COP(=O)(O)O[C@@H]3[C@@H]2OC(=O)CCC)c(=O)[nH]1 | 7.7% | · | 18.1%
COC(=O)[C@@]1(Cc2ccccc2-c2ccco2)C=C[C@H](C)[C@@H](c2ccccc2)N1C(=O)C(F)(F)F | 10.5% | -12.0% | -1.3%
COc1ccccc1NC(=O)C1(C)Cc2ccccc2C(=O)O1 (stereo unspecified) | 9.5% | · | -1.3%
SMILES | GoLoco inh red | ERK EGF inh | CBFb RUNX1 block
C=C(C)C(=O)OC[C@@H]1CCC[N@+]2(C)CCCCC12 (stereo partly specified) | -12.6% | -7.9% | 15.1%
Nc1cc(S(N)(=O)=O)ccc1SSc1ccc(S(N)(=O)=O)cc1N | -7.7%[14.2 µM] | · | ·
COC(=O)C1(C(=O)OC)CC2=CCC3C(=O)N(c4ccccc4)C(=O)C3C2Cc2ccccc2[C@@H]1C[N+](=O)[O-] (stereo partly specified) | 3.7% | -11.9% | 14.7%
C[C@H]1Cc2c(COc3ccccc3)nc3c(c2CO1)CN(C(=O)NCCc1c[nH]c2ccccc12)CC3 | 2.1%[14.2 µM] | · | 1.3%[13.1 µM]
O=C(O)c1cccc([N+](=O)[O-])c1 | 0.398µM* | · | -2.1%[21.7 µM]
C=C1CC2C3C=C(C)C4=CC(=O)CCC4(C)C3CCC2(C)[C@@]1(OC(C)=O)C(C)=O (stereo partly specified) | 7.3% | · | ·
CN1CCC(=C2c3ccccc3C=Cc3ccccc32)CC1 | 12.4% | -11.1% | 3.6%
COc1ccccc1/C=C/C(C)=O | 8.0% | -7.2% | -3.8%
CSCC[C@@H]1NC(=O)C/C=C\[C@@H](C)COC(=O)[C@H](C)COC1=O | · | · | 12.2%[13.1 µM]
COc1cc(C(=O)NS(=O)(=O)c2ccccc2C)ccc1Cc1cn(C)c2ccc(NC(=O)OC3CCCC3)cc12 | 4.9% | 28.2µM* | -29.7%
C=C1C=CS(=O)(=O)N(C(C)C(=O)OC)C1 (stereo unspecified) | · | · | -15.2%
O=[N+]([O-])c1cc(Cl)ccc1N1CCCC1 | 10.3% | ? | -23.9%
CCc1nnc(NC(=O)CSc2nnc(-c3cc4ccccc4cc3O)n2CC)s1 | -8.3% | · | -6.6%
COc1ccc(Nc2c([N+](=O)[O-])ccc3c2=NC2(CCCCC2)N=3)cc1 | 23.9% | 14.1µM* | ·
COn1cnnc1-c1ccccc1 | 8.91µM* | · | 7.7%
O=S(=O)(CCc1ccccc1)c1nnnn1-c1ccccc1 | 3.7% | 0.8% | 2.5%
O=S(=O)(Nc1ncnc2sc3c(c12)CCC3)c1ccc2ccccc2c1 | 0.7% | · | 13.0%
COC(=O)NC(/C(C(=O)OC)=C(\C)NCc1ccccc1)c1ccco1 (stereo unspecified) | · | · | 4.7%[13.1 µM]
On1cnnc1-c1ccccc1 | -7.9% | · | -4.6%
COc1ccc(O[C@H]2C=C[C@@H](c3ccccc3)O[C@H]2CO/N=C(/C)CCC(=O)OC[C@@H]2O[C@H](C#Cc3ccccc3)C=C[C@@H]2Oc2ccc(C)cc2)cc1 | · | · | 14.6%[13.1 µM]
COC(=O)c1cc(=O)c(O)c2c(O)c(O)ccc2c1 | 2.82µM* | 7.7% | ·
CCc1ccc(/C=C/c2c[nH]c3ccccc23)[n+](CC)c1 | 6.31µM* | 5.7% | 2.5%
c1ccc(CNc2ncnc3ccc(-c4cccnc4)cc23)cc1 | 8.1% | · | ·
O=C1C(=Cc2cccn2-c2ccccc2)C(=O)c2ccccc21 | -5.9% | -7.3% | -9.7%
C/C(N)=C(/C#N)C(=O)COC(=O)c1ccncc1 | 2.2% | · | 6.1%
COC(=O)C1=CO[C@@H](C)[C@@H]2CN3CCc4c([nH]c5ccccc45)[C@@H]3C[C@H]12 | · | · | -16.3%
CNC1=CN=C(c2ccccc2)c2cc(Cl)ccc2N1 | 7.0% | · | -2.9%
CO[C@@H]1COC(=O)[C@@H](CCSC)NC(=O)C/C=C\[C@@H](C)COC(=O)[C@H](C)NC(=O)C/C=C\[C@H]1C | · | · | -1.4%[13.1 µM]
